For 79 molecules, activity change, negative = inhibition results are on record in PubChem BioAssay AID493248 (Broad Institute, 2011).

The whole screen tested about 2,300 compounds, of which about 1,400 (61%) were called active. Inconclusive results (about 7%) are left out. No rule for the calls is given here. The set was probably picked from earlier hits. Only a sample is shown. Results with a measured potency or affinity are listed apart.

Chain of FAD-linked sulfhydryl oxidase ALR (Homo sapiens) (P55789 whole entry, looked up): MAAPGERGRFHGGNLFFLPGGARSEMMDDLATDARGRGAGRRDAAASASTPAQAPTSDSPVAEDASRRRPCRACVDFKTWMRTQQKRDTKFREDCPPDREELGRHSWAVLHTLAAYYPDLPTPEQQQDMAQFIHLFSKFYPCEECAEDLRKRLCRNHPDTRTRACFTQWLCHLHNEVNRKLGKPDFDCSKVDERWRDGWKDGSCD

This experiment has as its target FAD-linked sulfhydryl oxidase ALR (Homo sapiens) (UniProt P55789). The experiment is described as follows: inhibitors of human ALR sulfhydryl oxidase, dose response, biochemical, H2O2 detection, luminescence, cherry-pick (AID 493248). Particulars: purified ALR, DTT oxidation, H2O2 HRP-luminol luminescence; at 10 µM (top of the series).
For the molecule `Cn1nnnc1SCc1ccc(C(=O)Nc2nccs2)cc1`, the activity change, negative = inhibition was -48.1%.
As to `O=C1NCCCc2c1oc1ccc(O)cc21`, the activity change, negative = inhibition was determined as 36.1%.
The figure for `Nc1nn2cc(-c3ccccc3)nc2c2ccccc12` is -12.4%.
As to `COC(=O)CNS(=O)(=O)c1ccc(Cc2ccc(S(=O)(=O)NCC(=O)OC)cc2)cc1`, the activity change, negative = inhibition was determined as 3.52%.
Turning to `CCCc1cc(=O)[nH]c(Nc2ccc(O)cc2)n1`, the activity change, negative = inhibition was -100%.
Consider `Cn1cccc1C(=O)OCc1csc(-c2ccccc2)n1`, for which the activity change, negative = inhibition worked out at 0.233%.
Consider `O=C(c1ccc(Cl)s1)N1CCN(c2ccccc2)CC1`, for which the activity change, negative = inhibition is -20%.
For `O=C(c1cc(C2CC2)on1)N1CCN(c2ccccc2)CC1`, the activity change, negative = inhibition is -8.71%.
On to `Cc1cc(C(=O)CC#N)c(C)n1CC(F)(F)F`, for which the activity change, negative = inhibition is -17.1%.
Consider `COc1cccc(/C=N/NC(=O)CNC(=O)c2cccnc2)c1O`, for which the activity change, negative = inhibition is -19%.
For the molecule `CCN1CCSc2ccc(C(=O)NCc3cccc(F)c3)cc21`, the activity change, negative = inhibition came to 16%.
As for `CCCC(C(=O)O)n1c(O)c(C=C2N=c3ccccc3=N2)sc1=S` (centres undefined), the activity change, negative = inhibition was -50.1%.
`O=C(c1ccco1)n1nc(-c2ccccc2)nc1NCc1ccco1`: the activity change, negative = inhibition was -41.9%.
For `O=[N+]([O-])c1cc2c(cc1/C=N/n1c(-c3ccccc3)n[nH]c1=S)OCO2`, the activity change, negative = inhibition is -34.5%.
Take `CC(C)c1cc(C(=O)N/N=C/c2ccco2)n[nH]1`: the activity change, negative = inhibition was found to be 21.6%.
The figure for `CC(=C\c1ccccc1)/C=C1/SC(=O)N(CCCC(=O)Nc2ccc(C(=O)O)cc2)C1=O` is 1.78%; for `S=c1[nH]nc(Cc2ccccc2)n1-c1ccccc1` it is -7.81%; for `CC(=O)Oc1ccc(Nc2ccccc2)cc1` it is -1.83%.
Turning to `COc1ccc2oc3cc(C)[n+]([O-])c(-c4ccc(C)cc4)c3c2c1`, the activity change, negative = inhibition was -57.4%.
Consider `O=C(O)CC/C(=C\c1ccccc1[N+](=O)[O-])c1nc2ccccc2s1`, for which the activity change, negative = inhibition is -55.4%.
With `COc1ccc(-c2noc(CN3CCN(c4ccccc4F)CC3)n2)cc1OC`, the activity change, negative = inhibition was -0.443%.
For the molecule `C(=N\Nc1ncnc2ccccc12)/c1ccccc1`, the activity change, negative = inhibition was -47.4%.
The figure for `O=C(O)CCCN1C(=O)/C(=C\c2ccc(-c3nc4ccccc4s3)o2)SC1=S` is -22.6%.
Under `COc1cc(/C=C2\SC(=S)N(NC(=O)c3ccc(O)cc3)C2=O)ccc1O` stands -100%.
`COc1ccc(OC)c(NC(=O)CN(c2ccc(C(C)C)cc2)S(=O)(=O)c2c(C)noc2C)c1`: the activity change, negative = inhibition stood at 28.2%.
For `COc1ccc(C(=O)N/N=C(/C)c2ccc(N3CCCCC3)cc2)cc1`, the activity change, negative = inhibition is -0.469%.
The figure for `COc1cc(NC(=O)NCCN2CCN(c3ccccc3)CC2)cc(OC)c1OC` is -25.8%.
As to `COc1ccc(NC(=O)c2cccnc2N2CCCC2)cc1`, the activity change, negative = inhibition was determined as 19.3%.
Under `COc1c(C)cccc1C(=O)Nc1ccc(CN2CCCCC2)cc1` stands 7.1%; under `O=C(Nc1cc([N+](=O)[O-])ccc1O)c1ccc2c(c1)C(=O)N(Cc1ccco1)C2=O`, -17.4%; under `CCCN1C(=O)c2ccc(C(=O)Nc3ccccc3C(=O)O)cc2C1=O`, -23.6%.
The figure for `COc1ccc(C)cc1NCc1ccc(OC)c(C)c1OC` is -55.4%; for `Cc1ccc(N2CC(=O)N(NC(=O)CN3CCN(c4ccccc4)CC3)CC2=O)cc1` it is -47.4%; for `COc1ccc(C(=O)N/N=C/C2CC=CCC2)cc1OC` (centres undefined) it is -39.6%.
The figure for `Fc1ccc(-n2c(-c3ccc4c(c3)OCO4)n[nH]c2=S)cc1Cl` is -56.2%; for `CN1C(=O)C2C(c3ccc(N(C)C)cc3)=NN(Cc3ccccc3)C2C1=O` (centres undefined) it is -0.925%; for `Cc1nc2cc(N)ccc2n1-c1ccccc1` it is 367%.
`CC1=Nc2ccccc2N=C(N)C1c1ccccc1` (centres undefined): the activity change, negative = inhibition was -61.3%.
In the case of `Cc1cc(C(=O)NNc2ccc(F)cc2F)no1`, the activity change, negative = inhibition was determined as 5.89%.
Take `COc1cc(C(=S)N(C)C)ccc1O`: the activity change, negative = inhibition was -5.3%.
Consider `O=Cc1ccc(O)c(O)c1`, for which the activity change, negative = inhibition was -17.2%.
As to `Oc1ccc(/C=N/N=C/c2ccc(O)cc2)cc1`, the activity change, negative = inhibition came to 256%.
Under `Oc1ccc(N=Cc2ccc(O)c(O)c2)cc1` stands 102%.
Consider `CC(C)CNC(=O)C(=O)N/N=C/c1cccs1`, for which the activity change, negative = inhibition was -15.3%.
In the case of `CCn1c(O)c(/C=N/n2cnnc2)sc1=S`, the activity change, negative = inhibition is -33%.
For the molecule `Cc1cccc(NCCNc2cccc(C)c2)c1`, the activity change, negative = inhibition was -44.1%.
Take `C/C(=N\NC(=O)CCCNc1ccc(C)cc1)c1ccccn1`: the activity change, negative = inhibition turned out to be 419%.
`Cc1cccc(N/N=C/c2ccncc2)c1`: the activity change, negative = inhibition was -105%.
For `CC(C)C(=O)c1ccc(O)c(O)c1`, the activity change, negative = inhibition was -24.1%.
For the molecule `Cc1cccc(Nc2nc(N)nc(CCl)n2)c1C`, the activity change, negative = inhibition was -38.4%.
As for `CN(C)CCC(=O)N1c2ccccc2Sc2ccc(C(F)(F)F)cc21`, the activity change, negative = inhibition was -13.8%.
For `CCNc1nc(OC)nc(N(OC)S(=O)(=O)c2ccc(C)cc2)n1`, the activity change, negative = inhibition was -55.8%.
Regarding `CC(C)(O)C#Cc1ccc(C(=O)NC2CCCCC2)s1`, the activity change, negative = inhibition is -45.6%.
Consider `CCCN1C(=O)c2cc(C(=O)NC3CCCCCC3)ccc2C1O` (centres undefined), for which the activity change, negative = inhibition is -16.6%.
On to `O=S(=O)(Cc1ccccc1)N(O)c1ccccc1`, for which the activity change, negative = inhibition was -38.7%.
The figure for `O=C(CCn1cnc2ccccc21)N/N=C/c1ccc(O)cc1` is -88.9%.
For the molecule `Cc1ccc(NC(=O)CCC(=O)N/N=C/c2ccc(O)cc2)cc1`, the activity change, negative = inhibition was -2.67%.
Take `Nc1c(Cl)ncnc1N/N=C/c1cccc(O)c1`: the activity change, negative = inhibition was -7.72%.
For the molecule `O/N=C/c1cccn1-c1ccc(O)cc1`, the activity change, negative = inhibition is -99.2%.
In the case of `O=C(C[n+]1ccccc1)N/N=C/c1ccc(O)cc1`, the activity change, negative = inhibition is -108%.
As for `O=c1oc2ccccc2n1CSC1=NCCS1`, the activity change, negative = inhibition was -21.8%.
In the case of `O=[n+]1cc(-c2cc3ccccc3o2)n([O-])c2c1CCCC2`, the activity change, negative = inhibition is -33.9%.
Take `Cc1cc(Nc2ccccc2)n(CCC#N)n1`: the activity change, negative = inhibition was -16.4%.
In the case of `CC(C)NC(=O)c1ccccc1S(=O)c1ccccc1C#N` (centres undefined), the activity change, negative = inhibition is -2.78%.
Under `CN(C)c1ccc(/C(=N\O)C(F)(F)F)cc1` stands -20%; under `Cc1ccc(Nc2c(F)c(F)c(F)c(F)c2C(=O)O)c(C)c1`, -51.9%; under `O=C(O)c1ccccc1Nc1ccccc1`, -21%.
In the case of `Cc1ccc(O)c(-c2cc(C(F)(F)C(F)F)[nH]n2)c1`, the activity change, negative = inhibition is 3.95%.
For the molecule `COc1ccc([N+](=O)[O-])cc1NC1CCCCC1`, the activity change, negative = inhibition is -14.6%.
Under `COc1ccc(CCC(=O)N2CCCC(Nc3ccc(OC)cc3)C2)cc1` (centres undefined) stands 9.94%.
For `Cc1ccc2[nH]cc(CCNC(=O)c3cccnc3)c2c1`, the activity change, negative = inhibition is -59.6%.
As to `Cn1c(=O)c2c(-c3ccccc3)n(-n3cnnc3)cc2n(C)c1=O`, the activity change, negative = inhibition was -14.5%.
The figure for `C=CCN1CCc2cc(O)c(O)cc2C(c2ccccc2)C1` (centres undefined) is -91.4%.
Under `Cc1cccc(C2CN(C)CCc3c2cc(O)c(O)c3Cl)c1` (centres undefined) stands -100%.
On to `Cn1c(=O)[nH]c(=O)c2c1[nH]c(=S)n2Cc1ccc(Cl)cc1`, for which the activity change, negative = inhibition is -38.6%.
Regarding `CCCCCn1c(Br)nc2c1c(=O)n(CC(N)=O)c(=O)n2C`, the activity change, negative = inhibition is -20.4%.
Under `CCN1CCN(Cc2nc3c(c(=O)n(C)c(=O)n3C)n2CC(=O)c2ccccc2)CC1` stands 13.8%; under `N#C/C(N=Nc1ccccc1O)=N\Nc1ccccc1O`, 22.3%; under `CC(C)(C)Nc1c(-c2cccs2)nc2ccccn12`, -39.4%.
